Bioassay records (PubChem)
This is a sample that favours compounds with a hit; in the whole collection about 2.7% have one here.
mIDH1 inhibitor = inhibitors of human mutant IDH1 R132H; Potency, µM (highest dose often 76.6 µM), for inactives: at the highest dose activity change, negative = inhibition, usual class: inhibitors; IDH1-R132H enzyme, NADPH consumption, diaphorase/resazurin fluorescence; AID 602179; 390,000 tested, 0.093% active; note: % is set by controls: 0 for no effect and ±100 for the full control effect; nearly all actives have a fitted effect of over 65% in size
Target sequence (O75874 whole entry R132H, stated change not applied): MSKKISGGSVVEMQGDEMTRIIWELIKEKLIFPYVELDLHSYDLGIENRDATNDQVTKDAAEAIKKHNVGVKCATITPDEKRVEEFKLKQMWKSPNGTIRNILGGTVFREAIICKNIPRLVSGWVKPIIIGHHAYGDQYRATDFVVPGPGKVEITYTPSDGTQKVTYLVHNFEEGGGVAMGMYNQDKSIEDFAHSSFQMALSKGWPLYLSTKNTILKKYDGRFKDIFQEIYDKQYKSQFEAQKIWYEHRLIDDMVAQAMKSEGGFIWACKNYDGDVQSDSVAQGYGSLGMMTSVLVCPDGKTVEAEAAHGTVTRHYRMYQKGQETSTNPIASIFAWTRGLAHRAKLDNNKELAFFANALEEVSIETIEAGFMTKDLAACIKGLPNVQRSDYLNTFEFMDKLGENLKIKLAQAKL
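IDH1-R132H (0.5 ug/mL) preincubated 30 min with compound, then NADPH (0.016 mM) and alpha-KG (2 mM) added; 80 min at RT, pH 7.5. Remaining NADPH coupled via diaphorase/resazurin to fluorescence (540/590 nm); concentration-response curves normalized to no-enzyme control.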
GLP-1R agonist = GLP-1 receptor (human) agonism | HEK293 GLP-1R CRE-luciferase, luminescence, 4-6 h; cells express a hypersensitive GLP-1R form | AID 624172 | P43220 | 380,000 tested, 0.007% active | Potency, µM (top dose mostly 45.6 µM), inactives show top-dose activation, hits mostly activators; note: % of control where 0% means no effect
TrxR1 inh = inhibitors of rat thioredoxin reductase 1; O89049; recombinant rTrxR1, NADPH fluorescence consumption, selenite substrate; Potency, µM (top dose mostly 114 µM), without a hit: at the top dose activity change, negative = inhibition, hits mostly inhibitors; 390,000 tested, 1% active; AID 588453; note: % is set by controls: 0 for no effect and ±100 for the full control effect; nearly all actives have a fitted effect of over 65% in size
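Rat TrxR1 (90 nM in the dispensed reagent) was pre-reduced with 400 uM NADPH for 5 min at room temperature, then incubated with compound for 15 min. After 400 uM selenite was added, NADPH fluorescence (Ex 340/Em 450 nm) was followed for 8 min.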
TrxR1 substrate = rat thioredoxin reductase 1 substrate activity. AID 588456. O89049. purified TrxR1 substrate turnover, NADPH consumption readout. Potency, µM (highest dose often 114 µM), for the others: at the top dose activity change, negative = substrate turnover. 390,000 tested, 0.01% active; note: % is set by controls: 0 for no effect and ±100 for the full control effect; nearly all actives have a fitted effect of over 50% in size
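Rat TrxR1, dispensed at 90 nM, was prereduced with 400 uM NADPH (final) for 5 min at ~22 deg C, then incubated with compound 15 min before 400 uM selenite. A first-read NADPH fluorescence drop versus no-compound background flagged substrates.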
GLP1R inv ag = inverse agonists of human GLP-1 receptor; AID 624417; 410,000 tested, 1.6% active; P43220; HEK293 GLP-1R CRE-luciferase, luminescence, 24 h; GLP-1R form is constitutively active; Potency, µM (top dose mostly 38.3 µM), inactives show at the highest dose activity change, negative = inhibition, usual class: inhibitors; note: % is set by controls: 0 for no effect and ±100 for the full control effect; nearly all actives have a fitted effect of over 55% in size
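Using stably transfected HEK293 (constitutively active GLP-1R, cAMP-luciferase reporter), compounds were incubated 24 hr and luciferase measured by luminescence.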
GLP1R cytotox = cytotoxic in the GLP-1 receptor inverse agonist counter-screen | HEK293 cAMP-luciferase reporter cells, luminescence, 24 h | 410,000 tested, 0.13% active | Potency, µM (doses to about 38.3 µM), for the others: at the highest dose activity change, negative = inhibition, hits mostly inhibitors | AID 624418;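 note: loss of luciferase light is scored as toxicity; % is set by controls: 0 for no effect and ±100 for the full control effect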
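Step one: seed cells (200 cells/uL, DMEM with 10% Nu serum, 1% pen-strep). Step two: 12-hour incubation at 37 deg C. Step three: pin 23 nL compound, incubate 24 hr. Step four: add luciferase reagent, read luminescence 12 min later.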
An asterisk follows results filed as active; ? = inconclusive; . = not tested or not shown; [ ] = another dose, or the depositor's remark. Calls come from the whole dose curve; as a rule, active = well fitted curve in the direction sought with a large enough effect; inconclusive = small, poorly fitted or top-dose-only effect, or another doubt; inactive = no such curve, though single readings can be large; an effect the other way counts as inactive or inconclusive. Potency is the fitted concentration of half-maximal effect.

SMILES	mIDH1 inhibitor	GLP-1R agonist	TrxR1 inh	TrxR1 substrate	GLP1R inv ag	GLP1R cytotox
CN(C)CCCN(C(=O)CCS(=O)(=O)c1ccccc1)c1nc2cc3c(cc2s1)OCO3	5.0%	-34.1%	6.31µM*	2.5%	?	?
COC(=O)[C@]12CCCCC=C1N(Cc1ccc(Cl)cc1Cl)C(=O)[C@H](CC(=O)N1CCC(c3ccccc3)CC1)C2	.	-2.9%	.	.	11.2µM*	3.8%
Cc1cc(C)c(S(=O)(=O)NCCc2cc3ccc(C)cc3[nH]c2=O)c(C)c1	-1.7%	-0.4%	2.0%	-6.4%	-2.8%	0.7%
O=[N+]([O-])c1ccc(N=Nc2ncc[nH]2)cc1	-2.3%	-2.3%	?	-5.6%[57.1 µM]	?	5.62µM*
COc1ccc2noc3c2c1C(=O)c1ccccc1-3	13.8%	12.2%	?	-11.5%	?	?
CCOc1ccccc1CNC(=O)c1ccc(NC(=O)N2CCSc3ncccc32)cc1	2.9%	.	20.1%	13.7%	2.9%	0.0%
Nc1ccc(-c2nc3ccc(N)cc3o2)cc1	9.1%	-0.4%	79.4µM*	846.3%	?	4.6%
Clc1ccc2c(c1)C(N1CCNCC1)Cc1ccccc1S2 (stereo unspecified)	15.4%	-16.2%	-21.2%	3.6%	8.91µM*	-9.9%
COc1ccc(CNC(=O)/C=C/c2ccc(S(=O)(=O)N3CCOCC3)cc2)cc1	7.9%	3.0%	4.5%[57.1 µM]	-2.6%[57.1 µM]	-1.0%	4.9%
Cc1cccc(C)c1NC(=O)c1nc(S(=O)(=O)Cc2ccccc2F)ncc1Cl	.	.	4.47µM*	9.2%	.	.
CN(CC(=O)Nc1ccc(F)cc1)C(=O)CCc1nc2sc3c(c2c(=O)[nH]1)CCCC3	1.3%	-5.0%	-7.5%	-1.7%	-26.0%	-4.6%
CCCN(CCC)CCCNC(=O)C1CCC(CNS(=O)(=O)c2ccc(NC(C)=O)cc2)CC1 (stereo unspecified)	1.3%	.	2.5%[57.1 µM]	-1.1%[57.1 µM]	9.6%	4.9%
Cc1cnc2ccc(I)cc2c1/C=C/c1ccc(N(C)C)cc1	.	.	6.9%	1.9%	.	.
COc1cc(Cl)c(CN2CCCC(CO)(Cc3cccc(Cl)c3)C2)cc1OC (stereo unspecified)	3.1%	5.3%	-1.7%	-4.8%	8.91µM*	-14.4%
CCNC(=S)Nc1cc2oc3ccccc3c2cc1OC	16.7%	5.0%	-4.5%	16.3%	?	?
COC(=O)c1cc2sccc2n1Cc1c(C)cc(C)cc1C	3.8%	.	23.4%	10.4%	1.1%	4.9%
CCOc1ccc(NC(=S)N(CCc2c(C)[nH]c3ccccc23)Cc2cccnc2)cc1	0.4%	-1.2%	-0.1%	-9.1%	10µM*	0.4%
Cc1ccc(-c2nnc(Nc3ccc(Cl)cc3)c3ccccc23)cc1S(=O)(=O)N1CCOCC1	-2.9%	.	21.0%	5.2%	?	13.9%
Cc1cc(C(=O)Nc2cccc(C(=O)O)c2)c(C)o1	7.1%	-11.9%	15.6%	1.1%	0.0%	-16.1%
N#CC1=C(N)C(C#N)(C#N)C(c2ccc[nH]2)C2CCCC=C12 (stereo unspecified)	7.9%	-7.4%	11.2µM*	5.6%	0.0%	11.2%
Cn1c(NCCCO)nc2c1c(=O)n(Cc1cccc(F)c1)c(=O)n2C	-11.1%	.	31.0%	2.7%	7.7%	-13.1%
COc1ccc(NC(=O)CCSc2nc(-c3ccco3)cc(C(F)(F)F)n2)cc1OC	0.0%	.	8.7%	1.5%	-16.9%	0.0%
COc1ccc2c(c1)CCc1c(C(=O)NCCN3CCOCC3)noc1-2	7.5%	4.9%	39.8µM*	2.2%	3.1%	10.5%
COC(=O)COc1ccc(C2Nc3c(Cl)ccc(C(=O)O)c3C3C=CCC32)cc1 (stereo unspecified)	-1.9%	-1.6%	12.6µM*	10.7%	15.8%	11.2%
